The record followed here is article PMC12820563, “FoxP3 forms a head-to-head dimer in vivo and stabilizes its multimerization on adjacent microsatellites”.

The full ranking holds about 16,000 sequences; the median of “rpm ratio (pull-down/input)” is about 0.5, and the highest 2% start at about 5.5. The sample holds the highest values, similar sequences and a random draw of the others, so the mix is not that of the screen.

The test has as its target T1, MBP-FoxP3dN (Mus musculus, UniProt Q99JB6 188-423).
T1 sequence: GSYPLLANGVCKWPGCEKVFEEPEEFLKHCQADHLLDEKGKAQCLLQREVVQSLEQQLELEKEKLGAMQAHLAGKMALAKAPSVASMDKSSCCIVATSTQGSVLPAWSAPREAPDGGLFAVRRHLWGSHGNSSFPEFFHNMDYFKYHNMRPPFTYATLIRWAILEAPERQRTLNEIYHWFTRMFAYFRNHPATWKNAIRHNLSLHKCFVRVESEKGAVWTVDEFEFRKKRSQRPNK
Briefly: PD-seq (MBP pull-down with sequencing); 20 mM Tris-HCl pH 7.5, 100 mM NaCl, 1.5 mM MgCl2, 0.4 uM protein, 0.1 uM dsDNA library, 30 min, room temperature, amylose pull-down; high values mean tight binding. To be noted: protein: recombinant; tags: His6-MBP; chain copies: 2; dsDNA, one strand shown. An outline of the steps: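 Binding is reads-per-million enrichment of pull-down over input, with replicates pooled. It comes from 30 min room-temperature incubation in Tris pH 7.5 buffer with NaCl and MgCl2 of 0.4 µM His6-MBP-tagged, N-terminally truncated mouse FoxP3 or FoxP1 fragment from E. coli with 0.1 µM Klenow-filled degenerate double-stranded DNA library, followed by amylose resin capture, three washes and Illumina sequencing of the released DNA.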
For the sequence “GATGATTGTTCTCCCAGCTGATGAATTGAGACACTCGAGTAAACAAATTTTCCTAATCTTTCTGTTCAAGCGCCATCTAC”, the binding signal is 1.41 RPM ratio (pull-down/input).
“GATGATTGTTCTCCCAGCTGATGAATTGTTTATATCGAGTAAACAAATTTTCCTAATCTTTCTGTTCAAGCGCCATCTAC”: the binding signal is 5.7 RPM ratio (pull-down/input).
Regarding “GATGATTGTTCTCCCAGCTGATGAATTTTGCGTCTCGAGTAAACAAATTTTCCTAATCTTTCTGTTCAAGCGCCATCTAC”, the binding signal is 5.4 RPM ratio (pull-down/input).
For the sequence “GATGATTGTTCTCCCAGCTGATGAATTAGTAAATTCGAGTAAACAAATTTTCCTAATCTTTCTGTTCAAGCGCCATCTAC”, the binding signal was 0.68 RPM ratio (pull-down/input).
The value for “GATGATTGTTCTCCCAGCTGATGAATTCCCACTCTCGAGTAAACAAATTTTCCTAATCTTTCTGTTCAAGCGCCATCTAC” was 0.323 RPM ratio (pull-down/input); that for “GATGATTGTTCTCCCAGCTGATGAATTATTCGCCTCGAGTAAACAAATTTTCCTAATCTTTCTGTTCAAGCGCCATCTAC” was 0.568 RPM ratio (pull-down/input); that for “GATGATTGTTCTCCCAGCTGATGAATTGTTCGCCTCGAGTAAACAAATTTTCCTAATCTTTCTGTTCAAGCGCCATCTAC” was 0.653 RPM ratio (pull-down/input).
On to “GATGATTGTTCTCCCAGCTGATGAATTCTATTTATCGAGTAAACAAATTTTCCTAATCTTTCTGTTCAAGCGCCATCTAC”, for which the binding signal is 6.6 RPM ratio (pull-down/input).
Consider “GATGATTGTTCTCCCAGCTGATGAATTTGGTTATTCGAGTAAACAAATTTTCCTAATCTTTCTGTTCAAGCGCCATCTAC”, for which the binding signal was 3.56 RPM ratio (pull-down/input).
For the sequence “GATGATTGTTCTCCCAGCTGATGAATTACGATCATCGAGTAAACAAATTTTCCTAATCTTTCTGTTCAAGCGCCATCTAC”, the binding signal is 0.571 RPM ratio (pull-down/input).
To “GATGATTGTTCTCCCAGCTGATGAATTTTTCAGTTCGAGTAAACAAATTTTCCTAATCTTTCTGTTCAAGCGCCATCTAC” belongs 0.248 RPM ratio (pull-down/input).
With “GATGATTGTTCTCCCAGCTGATGAATTTTTCAACTCGAGTAAACAAATTTTCCTAATCTTTCTGTTCAAGCGCCATCTAC”, the binding signal was 0.287 RPM ratio (pull-down/input).
To “GATGATTGTTCTCCCAGCTGATGAATTAACTGTTTCGAGTAAACAAATTTTCCTAATCTTTCTGTTCAAGCGCCATCTAC” belongs 0.641 RPM ratio (pull-down/input); to “GATGATTGTTCTCCCAGCTGATGAATTAAGCTGTTCGAGTAAACAAATTTTCCTAATCTTTCTGTTCAAGCGCCATCTAC”, 1.12 RPM ratio (pull-down/input).
Regarding “GATGATTGTTCTCCCAGCTGATGAATTCTGTGCCTCGAGTAAACAAATTTTCCTAATCTTTCTGTTCAAGCGCCATCTAC”, the binding signal is 1.19 RPM ratio (pull-down/input).
In the case of “GATGATTGTTCTCCCAGCTGATGAATTTGGTAACTCGAGTAAACAAATTTTCCTAATCTTTCTGTTCAAGCGCCATCTAC”, the binding signal is 1.38 RPM ratio (pull-down/input).
To “GATGATTGTTCTCCCAGCTGATGAATTTGTATGCTCGAGTAAACAAATTTTCCTAATCTTTCTGTTCAAGCGCCATCTAC” belongs 6.51 RPM ratio (pull-down/input); to “GATGATTGTTCTCCCAGCTGATGAATTTGTACCTTCGAGTAAACAAATTTTCCTAATCTTTCTGTTCAAGCGCCATCTAC”, 2.49 RPM ratio (pull-down/input).
Consider “GATGATTGTTCTCCCAGCTGATGAATTGCTTAAATCGAGTAAACAAATTTTCCTAATCTTTCTGTTCAAGCGCCATCTAC”, for which the binding signal is 0.457 RPM ratio (pull-down/input).
For the sequence “GATGATTGTTCTCCCAGCTGATGAATTTTTGTGCTCGAGTAAACAAATTTTCCTAATCTTTCTGTTCAAGCGCCATCTAC”, the binding signal was 0.442 RPM ratio (pull-down/input).
Regarding “GATGATTGTTCTCCCAGCTGATGAATTGTGCAACTCGAGTAAACAAATTTTCCTAATCTTTCTGTTCAAGCGCCATCTAC”, the binding signal is 6.92 RPM ratio (pull-down/input).
With “GATGATTGTTCTCCCAGCTGATGAATTTAGGGCTTCGAGTAAACAAATTTTCCTAATCTTTCTGTTCAAGCGCCATCTAC”, the binding signal is 0.514 RPM ratio (pull-down/input).
Take “GATGATTGTTCTCCCAGCTGATGAATTTGACGCATCGAGTAAACAAATTTTCCTAATCTTTCTGTTCAAGCGCCATCTAC”: the binding signal was 1.22 RPM ratio (pull-down/input).
The value for “GATGATTGTTCTCCCAGCTGATGAATTTTGCGGATCGAGTAAACAAATTTTCCTAATCTTTCTGTTCAAGCGCCATCTAC” was 0.597 RPM ratio (pull-down/input); that for “GATGATTGTTCTCCCAGCTGATGAATTGGTTGCATCGAGTAAACAAATTTTCCTAATCTTTCTGTTCAAGCGCCATCTAC” was 2.53 RPM ratio (pull-down/input); that for “GATGATTGTTCTCCCAGCTGATGAATTTGCCATCTCGAGTAAACAAATTTTCCTAATCTTTCTGTTCAAGCGCCATCTAC” was 2.56 RPM ratio (pull-down/input).
On to “GATGATTGTTCTCCCAGCTGATGAATTATGTATGTCGAGTAAACAAATTTTCCTAATCTTTCTGTTCAAGCGCCATCTAC”, for which the binding signal was 4.99 RPM ratio (pull-down/input).
Turning to “GATGATTGTTCTCCCAGCTGATGAATTCCTCGCTTCGAGTAAACAAATTTTCCTAATCTTTCTGTTCAAGCGCCATCTAC”, the binding signal is 0.285 RPM ratio (pull-down/input).
Take “GATGATTGTTCTCCCAGCTGATGAATTATGTTTTTCGAGTAAACAAATTTTCCTAATCTTTCTGTTCAAGCGCCATCTAC”: the binding signal is 6.33 RPM ratio (pull-down/input).
As to “GATGATTGTTCTCCCAGCTGATGAATTGTATAACTCGAGTAAACAAATTTTCCTAATCTTTCTGTTCAAGCGCCATCTAC”, the binding signal was 0.812 RPM ratio (pull-down/input).
To “GATGATTGTTCTCCCAGCTGATGAATTTAGCGCCTCGAGTAAACAAATTTTCCTAATCTTTCTGTTCAAGCGCCATCTAC” belongs 1.56 RPM ratio (pull-down/input).
